“And” between values parts separate entries of the source, which are not always exact repeats. Equal entries are not always repeated. Records with an inconclusive call do not appear. A call without a number means that no potency is given here. Unmarked numbers belong to inactive results. The source made the active and inactive calls. The call rests on the fitted dose curve; in most records, active means well fitted cell-killing curve with a large enough effect; inconclusive means small, poorly fitted or top-dose-only effect; inactive means flat fitted curve, though single readings scatter.

This passage reports Potency and activity change, negative = cytotoxic results from PubChem BioAssay (NCATS).
Potency means the concentration at half of the fitted maximal effect.

The nature of the assay: qHTS of pediatric cancer cell lines to identify multiple opportunities for drug repurposing: Primary screen for DAOY cells (AID 1347090). Further: nearly all actives have a fitted effect of over 55% in size. To be noted: DAOY medulloblastoma viability, CellTiter-Glo luminescence, 48 h; series mostly up to 46 µM. The text has this: Drug repurposing or repositioning has been offered as a strategy for drug development in oncology programs. This approach has special potential for childhood cancers and other rare or orphan diseases, where the expected return on new drug development has been a disincentive to pharmaceuticals.
In this project we exploit the poly-pharmacology of drugs to discover new indications via phenotypic screening of a panel of 19 well-characterized cell lines derived from solid tumors seen in children and adolescents. The goal is to identify approved drugs with previously unrecognized anticancer properties that has the potential to reveal new mechanisms and biological processes involved in carcinogenesis or drug resistance. We employed a titration-based paradigm (quantitative high-throughput screening or qHTS), where all compounds were tested at multiple concentrations for their effect on cell viability. Concentration-response curves (CRCs) were derived directly from the primary screen, and both potency and efficacy values were used to identify compounds with robust bioactivity profiles. We screened the NIH Chemical Genomics Center (NCGC) Pharmaceutical Collection (NPC) and Mechanism Interrogation Plate (MIPE) small molecule collections of approved and investigational compounds against these cell lines; and measured metabolically active cells after 48 hours of compound treatment as a proxy for cell viability.
Assay Submitter: Nathalia J. Martinez, National Center for Advancing Translational Sciences, National Institutes of Health, Rockville, MD, USA; email: natalia.martinez@nih.gov
[1] Shen, M et al. Quantitative high-throughput phenotypic screening of pediatric cancer cell lines identifies multiple opportunities for drug repurposing. Oncotarget 2017 Dec 19;9(4):4758-4772. PMID 29435139.
The cells were obtained from University of North Carolina (UNC), Pediatric Preclinical Testing Program (PPT), and Coriell Institute (CI).
qHTS cell viability assay:
Cells were assayed in growth media at a density of 500-1,000 cells/well. Five microliters of cells were dispensed into 1,536-well, white, solid-bottom, TC-treated plates (Greiner Bio One) using a multidrop dispenser and incubated at 37 degrees C, 5% CO2, under a humidified atmosphere for 5 hours. Twenty-three nanoliters of compounds and controls (neutral control DMSO or positive control bortezomib at final concentration of 2.3 µM) were subsequently transferred by Kalypsys pintool. For primary screens, the MIPE collection was tested at 11-point dilutions (final concentrations range from 0.78 nM to 46 µM) and the NPC collection at 8-point dilutions (final concentrations range from 0.59 nM to 46 µM). Compounds tested in follow-up screens were assayed at 11-point dilutions. Cells were incubated for 48 hours, followed by addition of 3 uL of CellTiter-Glo (Promega). After a 15 min incubation at room temperature, samples were analyzed for luminescence intensity using a ViewLux High-throughput CCD imager equipped with clear filters.
As for `NN=C(N)N`, the Potency entry is “inactive”.
On to `CC(=O)[C@H]1CC[C@H]2[C@@H]3CC[C@H]4C[C@](C)(O)CC[C@]4(C)[C@H]3CC[C@]12C`, for which the Potency entry was “inactive”.
On the same count and under the same terms, the same measure for `NCC1(CC(=O)O)CCCCC1`: “inactive”; for `C[C@]12C/C(=C/O)C(=O)C[C@@H]1CC[C@@H]1[C@@H]2CC[C@@]2(C)[C@H]1CC[C@]2(C)O`: “inactive”.
In the case of `OCCOc1ccccc1`, the Potency entry was “inactive”.
Take `C#CCN(C)[C@H](C)Cc1ccccc1`: the Potency entry is “inactive”.
The same measure, in the same setting: the same measure for `N[C@@H]1C[C@H]1c1ccccc1`: “inactive”; for `CC[C@@H](CO)NC(=O)[C@@H]1C=C2c3cccc4[nH]cc(c34)C[C@H]2N(C)C1`: “inactive”; for `c1ccc2c(c1)Nc1ccccc1S2`: “inactive”.
Take `O=C(O)c1ccc2[nH]cc(CCCCN3CC=C(c4ccccc4)CC3)c2c1`: the Potency entry is “inactive”.
The same measure, in the same setting: the same measure for `COC1(CS(=O)c2ccccc2)CCN(CCc2c[nH]c3ccc(F)cc23)CC1` (stereo not given): “inactive”; for `CN(C)CCc1ccc(O)cc1`: “inactive”; for `NCCc1cc(O)c(O)cc1O`: “inactive”.
Same read-out and setting: the same measure for `FC(F)(F)c1cccc(C2=CCN(CCc3ccc4ccccc4c3)CC2)c1`: “inactive”; for `Cc1cc(SCc2sc(-c3ccc(C(F)(F)F)c(F)c3)nc2C)ccc1OCC(=O)O`: “inactive”.
On the same count and under the same terms, the same measure for `Cc1cccc(C)c1NC(=O)CN1CCCC1=O`: “inactive”.
Take `Oc1ccc(Cl)cc1Cc1ccccc1`: the Potency entry was “inactive”.
The same measure, in the same setting: the same measure for `CCC1(C2=NCCN2)Cc2ccccc2O1` (stereo not given): “inactive”; for `NP(N)(=O)NC(=O)c1ccc(F)cc1`: “inactive”; for `Cn1cc(C2=C(c3cn(C4CCN(Cc5ccccn5)CC4)c4ccccc34)C(=O)NC2=O)c2ccccc21`: “inactive”.
In the case of `Oc1cc(Cl)ccc1Oc1ccc(Cl)cc1Cl`, the Potency is 49.5 µM (active).
Same read-out and setting: the same measure for `O=c1oc2ccccc2c(O)c1C(CC(O)c1ccc(-c2ccc(Br)cc2)cc1)c1ccccc1` (stereo not given): “inactive”.
On to `Cc1ccc2c(c1)C1CN(C)CCC1N2` (stereo not given), for which the Potency result was “inactive”.
Same read-out and setting: the same measure for `CC(C)(C)CC(C)(C)c1ccc(O)cc1`: “inactive”; for `CC(C)(N)Cc1ccc(Cl)cc1`: “inactive”; for `CC(C)(C)NCC(O)c1cc(Cl)c(N)c(Cl)c1` (stereo not given): “inactive”.
On the same count and under the same terms, the same measure for `CCC(COC(=O)c1cc(OC)c(OC)c(OC)c1)(c1ccccc1)N(C)C` (stereo not given): “inactive”; for `CCN(CC)C(=O)N[C@@H]1C=C2c3cccc4[nH]cc(c34)C[C@@H]2N(C)C1`: “inactive”; for `O=C1NCN(c2ccccc2)C12CCN(CC1COc3ccccc3O1)CC2` (stereo not given): “inactive”.
Same read-out and setting: the same measure for `CNCC(O)c1ccc(O)cc1` (stereo not given): “inactive”.
Consider `C[C@@H]1O[C@@H](O[C@H]2C[C@@H](O)[C@]3(CO)[C@H]4[C@H](O)C[C@]5(C)[C@@H](C6=CC(=O)OC6)CC[C@]5(O)[C@@H]4CC[C@]3(O)C2)[C@H](O)[C@H](O)[C@H]1O`, for which the Potency was 29.6 nM (active) and 53.1 nM (active).
Consider `NCC(CC(=O)O)c1ccc(Cl)cc1` (stereo not given), for which the activity change, negative = cytotoxic is -6.69% [at 0.597 µM].
In the case of `C=CCN1CC[C@]23c4c5ccc(O)c4O[C@H]2C(=O)CC[C@@]3(O)[C@H]1C5`, the Potency entry was “inactive”.
Same read-out and setting: the same measure for `CCCN1CCC[C@@H]2Cc3nc(N)ncc3C[C@H]21`: “inactive”.
For the compound `CN1C(=S)CN=C(c2ccccc2)c2cc(Cl)ccc21`, the Potency result is “inactive”.
As to `O=c1[nH]c2ccccc2n1CCCN1CCC(n2c(=O)[nH]c3cc(Cl)ccc32)CC1`, the Potency entry was “inactive”.
The same measure, in the same setting: the same measure for `Cc1ccc(S(=O)(=O)N[C@@H](CCCCN)C(=O)CCl)cc1`: “inactive”; for `C[C@]12CCC(=O)C(O)=C1CC[C@@H]1[C@@H]2CC[C@]2(C)C(=O)CC[C@@H]12`: “inactive”.
As to `CC[C@@H](CO)NC(=O)[C@@H]1C=C2c3cccc4c3c(cn4C)C[C@H]2N(C)C1`, the Potency result is “inactive”.
Take `CCCC(C)(COC(N)=O)COC(=O)NC(C)C` (stereo not given): the Potency entry is “inactive”.
